Source: PubChem BioAssay
Sm TGR inh – inhibitors of Schistosoma mansoni thioredoxin glutathione reductase. Q962Y6. purified TGR, DTNB reduction, TNB absorbance 405 nm. Potency, µM (series often up to 114 µM), usual class: inhibitors. hit rate 3% among 360,000. AID 485364; further: nearly all actives have a fitted effect of over 60% in size
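TGR 20 nM + NADPH 100 uM (dispensed conc.), cpd preinc 15 min RT; start with NADPH (500 uM addition) then DTNB (15 mM addition). Kinetic TNB absorbance, 405 nm filter. Four-parameter Hill fit across titration.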
AMA1-RON2 inh – disrupts binding of P. falciparum AMA1 to RON2; AlphaScreen AMA1-biotinylated RON2 peptide binding; Potency, µM (highest dose often 58.2 µM), actives largely listed as inhibitors; hit rate 0.2% among 360,000; AID 720542; further: nearly all actives have a fitted effect of over 45% in size
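AMA1 (3D7) with his tag at 25 nM final met compounds first, then biotinylated RON2 peptide at 25 nM; detection used donor plus acceptor beads, 10 µg/mL apiece, read by AlphaScreen after 30 min at room temperature.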
Pf growth 96h – P. falciparum growth inhibition at 96 hour, primary screen for plastid delayed-death inhibitors; P. falciparum luciferase reporter growth, 96 h; hit rate 6.9% among 320,000; Potency, µM (series often up to 28.7 µM), usual class: inhibitors
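Two parasite generations (96 h, 37 C, 5% CO2) of compound exposure in infected erythrocytes (0.05% parasitemia, 2% hematocrit). Luciferase-reporter P. falciparum; decreased luminescence indicates inhibited growth, aimed at apicoplast-acting delayed death.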
Pf growth 48h – inhibits P. falciparum growth in the first generation, 48 h | P. falciparum luciferase growth in erythrocytes, 48 h | Potency, µM (doses to about 28.7 µM), actives largely listed as inhibitors | hit rate 5.9% among 310,000 | AID 504832
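Firefly luciferase activity from engineered P. falciparum reports growth; inhibitors lower the luminescent signal. Cultures contained 2% hematocrit erythrocytes at 0.1% final parasitemia.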
NS1 function inh – inhibitors of influenza NS1 protein function; hit rate 0.4% among 270,000; Potency, µM (highest dose often 46.1 µM); AID 2326; calls by dose curve; further: actives are rising curves; nearly all actives have a fitted effect of over 50% in size
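Growth recovery, yeast-based: influenza A NS1 expressed in S. cerevisiae causes slow growth, and suppressors are detected by OD600. The parent strain without NS1 is used as positive control.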
A number is an active result; - = inactive; ? = inconclusive; . = no result shown; [ ] = dose if it differs, or a comment. Hits are enriched below; roughly 11% of the tested compounds scored in any of these assays. Unless noted, the call rests on the fitted dose curve; in most records, active means well fitted curve in the direction sought with a large enough effect; inconclusive means small, poorly fitted or top-dose-only effect, or another doubt; inactive means no such curve, though single readings can be large; an effect the other way counts as inactive or inconclusive.

SMILES | Sm TGR inh | AMA1-RON2 inh | Pf growth 96h | Pf growth 48h | NS1 function inh
CC(C)Oc1cccc(C(=O)C2CCCN(S(C)(=O)=O)C2)c1 (stereo not given) | - | - | 3.7µM | - | -
O=C1N(Cc2cccnc2)C[C@@H]2C[C@@H](c3cccc(OC4CCCC4)c3)N3CCC[C@@]123 | - | - | - | 8.3µM | -
COc1ccc2c(c1)c(CC(=O)Nc1ccccc1OC)c(C)n2C(=O)c1ccc(Cl)cc1 | - | - | 5.22µM | - | -
COC(=O)C1C(O)C(C)C(O)C(C)/C=C\C=C(/C)C(=O)Nc2c(C)c(OC(C)=O)c3c(c2O)C(=O)C(C)=C2OCOC(=C23)/C(C)=C/C(C)(O)C(O)C(C)C1O (stereo not given) | - | - | 9.3µM | 12µM | -
O=C(O)c1cc(S(=O)(=O)Nc2cccc3ccccc23)c(Cl)cc1Cl | - | - | - | - | -
COc1ccc(CCNC(=O)CSc2nnc3ccc(-c4ccccn4)nn23)cc1 | - | - | - | - | .
COc1cccc(NC(=O)CSc2nc3ccccc3c3nc4ccccc4n23)c1 | - | - | - | 13µM | -
COc1cc2c(cc1OC)C1O[C@](c3ccsc3)(C2)Oc2cc(-c3ccccc3)oc(=O)c21 | 7.08µM | . | 1.51µM | ? | -
COc1ccc(-c2nc(Cn3c(SCc4ccc(C)cc4)nc4ccncc43)c(C)o2)cc1OC | ? | - | ? | . | -
O=C1CSC(=S)N1/N=C/c1ccc(Cl)c([N+](=O)[O-])c1 | 22µM | . | ? | ? | -
COC(=O)c1cc(Cl)ccc1NC(=O)CSc1ncc(S(=O)(=O)c2ccc(Br)cc2)c(=O)[nH]1 | - | . | . | . | .
Brc1ccccc1C1=Nn2c(nnc2-c2ccccc2)SC1 | - | - | 8.3µM | ? | -
CCN(CC)c1ccc(NC(=O)COc2ccccc2C#N)cc1S(=O)(=O)Nc1ccccc1OC | - | - | 9.3µM | 1.7µM | -
Cc1cccc(-c2nc(-c3ccncc3)no2)c1 | - | - | 10µM | - | -
CCCNC(=O)Cn1c2ccccc2c2nc(=O)cc(C)n21 | - | - | 8.28µM | . | -
C=CCOc1cccc(C2C(C(=O)c3ccco3)=C(O)C(=O)N2Cc2ccncc2)c1 (stereo not given) | 44.7µM | - | - | - | -
O=C(/N=C1\NC(=O)C(F)(C(F)(F)F)S1)NC1CCCCC1 (stereo not given) | 13µM | - | - | - | -
CC(NC(=O)CC12CC3CC(CC(C3)C1)C2)C(=O)O (stereo not given) | - | - | 9.3µM | - | -
Cc1ccccc1NC(=O)OCc1ccccc1 | - | - | ? | - | -
Cn1c2ccccc2c2cnn(CC(=O)N3CCCCC3)c(=O)c21 | - | - | - | - | -
O=C(CN1CCN(c2ccccn2)CC1)Nc1cccc(Br)c1 | - | - | - | -[0.00184 µM] | -
COc1ccc(/C=C2\C(=O)ON=C2c2ccccc2)cc1OC | ? | - | - | - | -
Cc1ccc(NC(=O)Cn2cnc3sc(C(=O)NCCN(C)C)c(C)c3c2=O)cc1Cl | - | . | 12µM | ? | -
O=C(CC(c1ccccc1)c1cc(Br)ccc1O)N1CCCCC1 (stereo not given) | - | - | ? | 13µM | -
COc1ccc(Cn2c(CCC(=O)Nc3ccc(Br)c(C)c3)nc3cccnc32)cc1 | - | . | . | . | .
SMILES | Sm TGR inh | AMA1-RON2 inh | Pf growth 96h | Pf growth 48h | NS1 function inh
COc1ccc(OC)c(NC(=O)Cn2c(CCC(=O)O)ccc2-c2ccc(C)cc2)c1 | - | - | - | - | .
COc1ccc(N2CCN(C(=O)CSc3nnc(-c4ccc5[nH]c(C)c(C)c5c4)o3)CC2)cc1 | - | - | 3.3µM | ? | -
O=C(NCC1CCN(c2ccc(S(=O)(=O)N3CCOCC3)cc2)CC1)Nc1ccccc1 | - | - | ? | ? | -
O=C(COC(=O)Cc1ccccc1F)Nc1ccc(F)cc1F | - | - | - | -[5.75 µM] | -
COc1ccc(NC(=O)CSc2nc3nc(C)c(Cc4ccc(C)cc4)c(C)n3n2)cc1OC | - | . | . | . | .
COC(=O)c1sccc1NC(=O)c1c(Cl)cnn1C | - | - | ? | - | -
CN(Cc1ccc(F)cc1)Cc1nc(-c2cnccn2)no1 | - | - | - | - | -
COc1ccc(NC(=O)c2nn(C34CC5CC(CC(C5)C3)C4)cc2[N+](=O)[O-])cc1 | - | - | - | 4.7µM | -
COc1ccccc1C(=O)Nc1ncc2c(n1)CC(c1ccco1)CC2=O (stereo not given) | 20µM | - | - | ? | -
CC(C)N(C(=O)CSc1nnc(NC(=O)c2cccs2)s1)C(C)C | - | - | 10µM | ? | -
COc1ccc(NC(=O)CN2CCc3ccccc3C2)c(OC)c1 | - | - | ? | - | -
O=C(NCC1CCCO1)C1CCN(c2ccc(S(=O)(=O)N3CCCC3)cc2)CC1 (stereo not given) | - | - | - | ? | -
O=C(N/N=C/c1ccc(Cl)cc1Cl)c1ccc2nc[nH]c2c1 | - | - | ? | ? | -
COCC(=O)N1CCC(n2nnc3cc(C(F)(F)F)ccc32)CC1 | - | - | 5.22µM | - | -
CC(C)(C)OC(=O)N1CCC(c2c(C(=O)NC3CC3)cnn2-c2ccccc2)CC1 | - | - | - | 12µM | -
COc1ccc(-c2nnc(SCC(=O)N3CCN(c4ccccc4)CC3)o2)cc1OC | - | - | - | - | -
CCO[C@H]1OC(C(=O)N2CCN(Cc3ccc4c(c3)OCO4)CC2)=C[C@@H](c2ccc(C(F)(F)F)cc2)[C@@H]1CCCO | - | - | 1.47µM | ? | -
CCO[C@@H]1OC(C(=O)O)=C[C@H](c2ccc3c(c2)OCO3)[C@H]1CCCO | - | - | - | - | -
FC(F)(F)c1ccc2c(c1)nnn2C1CCN(Cc2nnnn2Cc2ccccc2)CC1 | - | - | 10.4µM | 7.38µM | -
CCCNC(=O)c1cc2nc(-c3ccc(Br)cc3)cc(C(F)(F)F)n2n1 | - | . | . | . | .
CCN(CC(=O)N1CCN(Cc2ccccc2)CC1)S(=O)(=O)c1ccc(C)cc1 | - | - | ? | - | -
COc1ccc(N(C(=O)Cn2cnc3ccccc32)C(C(=O)NC2CCCCC2)c2ccccc2)cc1 (stereo not given) | - | - | ? | 13.1µM | -
C#CCOCCOCCOCCNc1nc(N2CCN(C(=O)CCCCCCCCCCNC(=O)Cn3cc(CCCCCN)nn3)CC2)nc(N2CCN(C(=O)CCCCCCCCCCNC(=O)Cn3cc(C[C@@H](C)O)nn3)CC2)n1 | - | ? | 0.294µM | 0.329µM | .
CCOc1ccccc1N1CCN(C(=O)c2ccccc2SCC(=O)N2CCCC2)CC1 | - | - | 13µM | ? | -
